Sampled rows, rich in hits. Any-hit rate of the full collection: about 4.3%.
NR3A LBD binder: NR3A (human) ligand-binding domain modulation. NR3A LBD differential scanning fluorimetry, Tm shift; 0% = protein alone, 100% = glycine-bound protein. Tm shift relative to glycine control, % at 25 µM. 340,000 tested, 2.5% active. AID 1259313;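 active means melting temperature shift of at least 10% of the positive control shift, at one fixed dose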
NadD block: blocks S. aureus nicotinate mononucleotide adenylyltransferase | purified NadD enzyme, colorimetric absorbance read-out | inhibition, % at 20 µM | AID 602399 | 360,000 tested, 0.78% active; in the data active means inhibition above about 26%
FAS-TE inh: blocks the thioesterase domain of human fatty acid synthase; recombinant FAS-TE, OMFH fluorogenic substrate, fluorescence endpoint; inhibition, % at 15 µM; 360,000 tested, 0.67% active; AID 602261;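 active means compounds whose normalised, plate-corrected inhibition of enzyme fluorescence in the single-dose primary screen is 50% or more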;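 further: 0% = DMSO with enzyme and 100% = substrate without enzyme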
Target sequence (P49327 whole entry, looked up, the tested form may be a part): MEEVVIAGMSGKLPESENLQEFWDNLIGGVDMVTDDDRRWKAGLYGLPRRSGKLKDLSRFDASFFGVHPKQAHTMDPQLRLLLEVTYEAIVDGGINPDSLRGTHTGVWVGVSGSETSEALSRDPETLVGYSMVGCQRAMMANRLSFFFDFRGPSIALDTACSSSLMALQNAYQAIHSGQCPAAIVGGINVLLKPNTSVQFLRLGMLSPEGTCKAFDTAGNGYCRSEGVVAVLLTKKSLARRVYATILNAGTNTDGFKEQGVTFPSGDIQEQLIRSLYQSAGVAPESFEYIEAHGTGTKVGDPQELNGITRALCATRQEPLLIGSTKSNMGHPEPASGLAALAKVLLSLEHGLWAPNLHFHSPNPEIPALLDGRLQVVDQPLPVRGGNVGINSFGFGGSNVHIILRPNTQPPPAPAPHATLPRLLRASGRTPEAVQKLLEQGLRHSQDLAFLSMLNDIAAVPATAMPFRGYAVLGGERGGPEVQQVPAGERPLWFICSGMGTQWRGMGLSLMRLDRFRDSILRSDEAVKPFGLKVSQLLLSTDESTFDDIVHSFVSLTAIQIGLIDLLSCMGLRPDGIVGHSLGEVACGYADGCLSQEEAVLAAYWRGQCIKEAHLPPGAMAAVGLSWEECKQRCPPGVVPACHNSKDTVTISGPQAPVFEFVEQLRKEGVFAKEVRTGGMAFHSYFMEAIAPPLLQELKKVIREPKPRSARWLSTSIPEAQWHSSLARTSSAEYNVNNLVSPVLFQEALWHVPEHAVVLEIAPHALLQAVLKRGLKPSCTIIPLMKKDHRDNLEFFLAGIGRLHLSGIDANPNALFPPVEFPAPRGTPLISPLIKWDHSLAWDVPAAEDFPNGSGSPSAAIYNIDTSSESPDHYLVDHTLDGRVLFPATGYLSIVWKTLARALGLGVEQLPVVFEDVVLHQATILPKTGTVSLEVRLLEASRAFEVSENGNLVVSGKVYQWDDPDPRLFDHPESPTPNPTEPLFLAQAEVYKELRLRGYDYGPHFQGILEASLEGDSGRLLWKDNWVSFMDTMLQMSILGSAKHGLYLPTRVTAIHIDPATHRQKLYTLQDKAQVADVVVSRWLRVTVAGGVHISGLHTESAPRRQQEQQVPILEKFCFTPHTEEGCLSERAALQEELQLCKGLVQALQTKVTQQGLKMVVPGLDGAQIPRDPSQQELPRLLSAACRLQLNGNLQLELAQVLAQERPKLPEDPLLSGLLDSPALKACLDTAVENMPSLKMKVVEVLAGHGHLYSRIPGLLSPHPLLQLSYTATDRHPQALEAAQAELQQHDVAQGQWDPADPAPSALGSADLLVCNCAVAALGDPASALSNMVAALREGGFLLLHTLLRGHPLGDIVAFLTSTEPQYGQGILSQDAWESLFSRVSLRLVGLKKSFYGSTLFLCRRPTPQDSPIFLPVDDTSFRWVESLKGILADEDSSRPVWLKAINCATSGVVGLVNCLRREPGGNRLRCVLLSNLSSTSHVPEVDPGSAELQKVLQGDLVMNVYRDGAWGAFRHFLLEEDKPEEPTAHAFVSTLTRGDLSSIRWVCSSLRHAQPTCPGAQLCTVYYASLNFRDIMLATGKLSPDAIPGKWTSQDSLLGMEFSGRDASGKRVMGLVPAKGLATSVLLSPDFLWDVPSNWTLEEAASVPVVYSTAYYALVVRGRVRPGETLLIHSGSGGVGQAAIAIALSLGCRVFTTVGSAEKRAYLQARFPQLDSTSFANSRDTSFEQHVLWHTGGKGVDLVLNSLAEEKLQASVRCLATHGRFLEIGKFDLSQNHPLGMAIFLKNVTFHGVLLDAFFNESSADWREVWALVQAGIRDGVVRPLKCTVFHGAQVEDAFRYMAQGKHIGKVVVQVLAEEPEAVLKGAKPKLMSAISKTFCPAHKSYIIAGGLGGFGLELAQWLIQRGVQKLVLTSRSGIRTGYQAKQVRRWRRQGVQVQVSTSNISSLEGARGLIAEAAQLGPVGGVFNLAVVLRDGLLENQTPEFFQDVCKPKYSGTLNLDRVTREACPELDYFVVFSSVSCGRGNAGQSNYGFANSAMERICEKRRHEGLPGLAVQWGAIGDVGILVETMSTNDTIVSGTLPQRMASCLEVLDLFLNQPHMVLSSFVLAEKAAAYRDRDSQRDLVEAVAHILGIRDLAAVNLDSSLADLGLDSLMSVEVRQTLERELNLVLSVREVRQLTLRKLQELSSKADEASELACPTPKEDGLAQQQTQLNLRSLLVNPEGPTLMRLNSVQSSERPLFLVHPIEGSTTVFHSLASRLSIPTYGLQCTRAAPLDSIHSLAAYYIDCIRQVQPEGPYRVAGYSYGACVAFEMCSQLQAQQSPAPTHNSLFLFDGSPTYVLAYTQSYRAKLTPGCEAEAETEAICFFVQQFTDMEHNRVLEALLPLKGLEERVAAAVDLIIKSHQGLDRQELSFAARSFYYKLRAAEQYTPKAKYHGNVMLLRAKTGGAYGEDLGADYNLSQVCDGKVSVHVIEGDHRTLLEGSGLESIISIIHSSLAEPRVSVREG
rCAG binder: r(CAG) repeat RNA binding; TO-PRO-1 dye displacement fluorescence; inhibition, % at 3 µM; 370,000 tested, 1.3% active; AID 651821;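 active means inhibition above the plate cutoff, the mean of all test compounds on that plate plus 3 SD, cut at about 35% in these data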;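 further: 0% = DMSO alone and 100% = 100 µM mitoxantrone as full dye displacement; higher means more dye released from RNA so lower well fluorescence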
An asterisk follows results filed as active; . = no result given.

SMILES | NR3A LBD binder | NadD block | FAS-TE inh | rCAG binder
O=C(Nc1nc2c(ccc3ccccc32)s1)c1ccco1 | 16* | -10 | 16 | 18
C[C@H](O)[C@@H]1CN2CCc3c([nH]c4ccccc34)[C@@H]2C[C@@H]1N(C)CC1CCCCC1 | . | . | . | 0
O=C(C(=O)N1CCN(S(=O)(=O)c2ccc(OC(F)(F)F)cc2)CC1)c1cccc(C(F)(F)F)c1 | . | . | . | 2
O=C(Cc1c[nH]c2ccccc12)N/N=C/c1ccc(F)cc1 | -5 | -1 | -6 | -2
O=C(Nc1ccccc1)Nc1ccccc1 | 7 | -6 | -2 | 3
Oc1ccc2ccccc2c1C=NN1CCN(Cc2ccc(Cl)cc2)CC1 | . | . | . | 3
COc1ccc(NC(=O)c2cc(-c3ccccc3O)n[nH]2)cc1Cl | 26* | 9 | -5 | 9
C=CCC(CC(O)COCCC)C(=O)NNC(=S)Nc1ccccc1 (stereo unspecified) | 10* | 2 | -4 | -3
O=S(=O)(NCCc1csc(-c2cccnc2)n1)c1cccs1 | 13* | -8 | -6 | 3
Cc1ccc(OC(=O)NC2CCS(=O)(=O)C2)cc1C (stereo unspecified) | 11* | -7 | -8 | 0
COc1ccc(-c2nc3ccccc3s2)cc1 | 40* | -6 | 17 | 1
O=C(CSc1nnc(-c2ccccc2)n1Cc1ccco1)Nc1ccc(OCc2ccccc2)cc1 | . | . | . | 8
O=C(NC(=S)Nc1ccccc1)C1CCCCC1 | 0 | -7 | 2 | -3
COc1ccccc1C1NC(=O)CS1 (stereo unspecified) | 14* | 3 | -10 | 1
CCN(CC)C(=O)CC[C@@H]1CC[C@]2(CCCN(C(=O)C3CCCCC3)C2)O1 | . | . | . | -2
CCC(=O)O/N=C(\N)c1ccc(Oc2cc(C)c(Cl)c(C)c2)c([N+](=O)[O-])c1 | -6 | -11 | -1 | 1
COc1ccccc1NC(=O)COc1ccc(/C=N/NS(=O)(=O)c2ccc(C)cc2)cc1 | 5 | 1 | 25 | 20
CCCCN(CCCC)C1=Nc2ccccc2N/C1=C(/C#N)C(=O)OCC | 17* | 11 | 11 | -3
O=C(Nc1ccccc1C(=O)O)c1cc(S(=O)(=O)N2CCCCCC2)ccc1Cl | -6 | -2 | 5 | 58*
Cc1sc2nc(COC(=O)c3cccc(OC(F)F)c3)[nH]c(=O)c2c1C | -3 | -6 | 7 | 3
COC[C@@H]1CCCN1c1cccc2c1S(=O)(=O)N1CC[C@H](C1)O2 | . | . | . | 0
O=C1C2=C(NC(=S)NC2c2ccc(Cl)cc2)NC(c2ccc(Cl)cc2)N1c1ccc(Cl)cc1 (stereo unspecified) | 22* | 19 | -100 | 8
CC[C@@]12C(=O)N(c3cccc(F)c3)C(=O)N1[C@H](c1cccc(C)c1)[C@@H]1C(=O)N(Cc3ccccc3)C(=O)[C@@H]12 | -11 | -1 | 16 | -4
Cc1ccc(C(=O)OCC(=O)c2c[nH]c3ccccc23)cc1S(=O)(=O)N1CCCCC1 | 25* | 7 | 23 | 15
COc1cccc(C(=O)Nc2cccc(NC(=O)c3ccccc3Cl)c2)c1 | -3 | -3 | 7 | -5
SMILES | NR3A LBD binder | NadD block | FAS-TE inh | rCAG binder
Cc1c(NC(=O)COC(=O)c2cc(-c3ccc(-c4ccccc4)cc3)nc3ccccc23)c(=O)n(-c2ccccc2)n1C | -3 | 50* | 16 | 7
COc1ccc(C)cc1NC(=O)c1cccc(C(=O)Nc2cc(C)ccc2OC)c1 | -10 | -8 | 40 | -3
CCN1CCCCC(NC(=O)c2ccc(F)c(F)c2)C1=O (stereo unspecified) | . | . | . | 0
O=S1(=O)c2c(F)cccc2OC(COCc2ccccc2)CN1C1CCCC1 (stereo unspecified) | 2 | -2 | 25 | 1
Cc1cccnc1Nc1nc(-c2ccc(F)cc2)cs1 | 1 | -1 | 26 | 3
C[C@@H]1ON(C)[C@H]2C[C@H]3c4[nH]c5c(-c6cccc(Cl)c6)cccc5c4CCN3C(=O)[C@@H]12 | . | . | . | 13
COc1ccc(C(=O)N/N=C(\C)c2ccc3c(c2)C2C=CCC2C(c2ccccc2)N3)cc1 (stereo unspecified) | -5 | 52* | 18 | .
CCOC(=O)C(CNc1ccc(O)cc1)NC(=O)c1ccccc1 (stereo unspecified) | . | . | . | 15
CCOC(=O)c1ccc(N/N=C/c2cc(Br)cc([N+](=O)[O-])c2O)cc1 | 19* | 20 | 8 | 13
CCOc1cc(/C=C2/C(=O)ON=C2C)ccc1OCc1ccccc1 | 26* | . | . | 2
O=C(O)c1cc(S(=O)(=O)Nc2ccc3oc(=O)sc3c2)ccc1O | -4 | . | . | 60*
CCOC(=O)N1CCN(C(=O)c2ccc(OCC)c(OCC)c2)CC1 | 10* | -5 | -5 | -2
COc1ccc(OC)c(-c2cn(S(=O)(=O)c3ccccc3)nc2N)c1 | 17* | -4 | 8 | 6

Assay outcomes deposited in PubChem by several laboratories.
